# Data reported in PubChem BioAssay (Tox21).
# Results filed as inconclusive are left out. A number with no mark means an inactive call. Activity calls are given as the source filed them. Calls follow the shape of the dose curve; as a rule, active = well fitted cell-killing curve with a large enough effect in the repeat runs; inconclusive = weak or mixed curves, or effect the other way; inactive = flat fitted curve, though single readings scatter.
# Assay: qHTS assay to identify small molecule agonists of the sonic hedgehog signaling (Shh) pathway - cell viability counter screen (AID 1259366); also: nearly all actives have a fitted effect of over 50% in size
# Conditions: NIH/3T3 Gli1-Luc viability, CellTiter-Fluor, 24 h; series mostly up to 92.4 µM; viability change, negative = cytotoxic: at the top concentration
# Excerpt: National Center for Advancing Translational Sciences [NCATS]
# NIH Chemical Genomics Center [NCGC]
# U.S. Environmental Protection Agency [EPA]
# National Institutes of Environmental Health Sciences [NIEHS]
# National Toxicology Program [NTP]
# U.S. Food and Drug Administration [FDA]
# The sonic hedgehog (Shh) pathway is essential for normal embryonic development. Dysregulation of the Shh pathway can cause severe developmental defects in organs. Therefore chemicals that interfere with the pathway are potential developmental toxicants. A cell line designated 3T3Gli1-Luc (DMB/OARSA/CFSAN/FDA, Laurel, MD), a NIH/3T3 derived clone containing stably integrated Gli1-Luc reporter is used to detect chemical interference of the Shh pathway, by changes in the expression of the firefly Luc gene under the control of the Gli1 transcriptional response element. This cell line was used to screen Tox21 libraries for identifying and prioritizing the potential developmental toxicants that interfere Shh pathway. The cytotoxicity of the compounds was tested in parallel by measuring the cell viability using CellTiter-Fluor assay system (Promega, Madison, WI) in the same wells.
# Tox21 Assay Protocol Summary:
# 3T3 Gli1-Luc cells were dispensed at 2,000 per well in 5uL of culture medium into white solid bottom 1536-well plates (Greiner Bio-One, Monroe, NC) using a Multidrop Combi (Thermo Scientific, Waltham, MA) dispenser. The assay plates were incubated at 37 C and 5% CO2 for 4hr, and then 23nL of compounds dissolved in DMSO and positive control were transferred using a Pintool station (Wako, San Diego, CA). The assay plates were incubated at 37C and 5% CO2 for 24hr. For viability read, after 23hr of compound treatment, 1uL of CellTiter-Fluor reagent (Promega Corporation, Madison, WI) was added to each well of the assay plates using Flying Reagent Dispenser (FRD, Aurora Discovery, San Diego, CA) and incubated the assay plates at 37C for 1hr. The fluorescence signal was quantified using a ViewLux plate reader (Perkin Elmer, Shelton, CT).
# % is scaled to controls: 0 for no effect and ±100 for the full control effect; potency is read from the fitted curve at half-maximal effect.
SMILES,"viability change, negative = cytotoxic",Potency
CC(C)c1ccc(C#N)cc1,-0.642%,
CC(=O)Oc1cccc(O)c1,-2.5% [at 42.5 µM],
CCN(Cc1cccc(S(=O)(=O)O)c1)c1ccc(C(=C2C=CC(=[N+](CC)Cc3cccc(S(=O)(=O)O)c3)C=C2)c2ccc(O)cc2S(=O)(=O)[O-])cc1,,16.6 µM (active)
COC(=O)CC(C(C)=O)C(=O)OC (stereo not given),0.303%,
COC(=O)c1sccc1S(N)(=O)=O,0.595%,
CC(=O)OCCC(C)CC(C)(C)C (stereo not given),0.288%,
CCCCC(CC)COS(=O)(=O)O (stereo not given),-4.92%,
COc1cc(C(C)=O)ccc1OCCCN1CCC(c2noc3cc(F)ccc23)CC1,1.45% [at 42.5 µM],
FC(F)(F)C(F)(F)C(F)(F)C(F)(F)CCI,-0.801% [at 42.5 µM],
Cc1c[nH]c2ccccc12,0.353% [at 42.5 µM],
CC(C)(C)S,7.79%,
COc1ccc(-c2cc(C(F)F)nn2-c2ccc(S(N)(=O)=O)cc2)cc1F,3.03% [at 42.5 µM],
CCCCOCCOC(=O)c1cccnc1,0.715% [at 42.5 µM],
O=C(O)c1cc(Cl)cc(Cl)c1O,0.979%,
COC(OC)OC,3.98%,
C=CC(=O)NC(C)C,0.301%,
CCC1CCC(CCC(=O)O)C1 (stereo not given),-5.32%,
Oc1ccc2c(c1)Cc1ccccc1-2,-23%,
CC(C)(C)CCCCCCOC(=O)c1ccccc1C(=O)OCCCCCCC(C)(C)C,1.19%,
O=C(O)CCS,-0.213%,

SMILES,"viability change, negative = cytotoxic",Potency
Cc1ccc2c(c1[N+](=O)[O-])C(=O)c1ccccc1C2=O,2.84% [at 42.5 µM],
Nc1ccn([C@H]2CS[C@@H](CO)O2)c(=O)n1,-2.5%,
Cc1cccc(C)c1NC(=O)c1cc(S(N)(=O)=O)c(Cl)cc1O,0.0393% [at 42.5 µM],
O=C1c2ccccc2C(=O)c2c(O)ccc(O)c21,1.37%,
CCN(CC)CCOc1ccccc1C(=O)CCc1ccccc1,-16.6% [at 42.5 µM],
CC1=CC[C@@H]2C[C@H]1C2(C)C,-0.75% [at 19 µM],
C=C(C)c1ccccc1,4.11%,
CCN(CC)c1cccc(O)c1,22.7%,
O=C(/C=C/c1ccc([N+](=O)[O-])cc1)c1ccccc1,3.24%,
O=C(O)CCC(=O)c1ccc(-c2ccccc2)cc1,1.47% [at 42.5 µM],
CC(C)C(O)C(C)(C)CO (stereo not given),8.38%,
O=C(O)CCC(=O)OC[C@@H](NC(=O)C(Cl)Cl)[C@H](O)c1ccc([N+](=O)[O-])cc1,-0.24% [at 42.5 µM],
Cc1ccc2nc(N)[nH]c(=O)c2c1Sc1ccncc1,-21.1% [at 42.5 µM],
C=CC(=O)O,-0.128% [at 42.5 µM],
CCOC(=O)C(C)O (stereo not given),-7.86%,
CC1CCc2nccnc21 (stereo not given),3.03%,
CCN(CC)C(=O)/C(C#N)=C/c1cc(O)c(O)c([N+](=O)[O-])c1,-30.2% [at 42.5 µM],
CCN(CC)CCNC(=O)c1cc(Cl)c(N)cc1OC,-3.73% [at 42.5 µM],
CCOC(=O)c1c(N)sc2c1CCN(Cc1ccccc1)C2,12.3% [at 42.5 µM],
CC1CCCO1 (stereo not given),0.276%,
